Assay results: PMC5540273 (PLoS ONE, 2017)

Legend:
Conditions in all cases: concentration: 1 μM, replicates: in singlicate; n = 1
DYRK1B = tested on: DYRK1B
DYRK2 = tested on: DYRK2
EGFR = tested on: EGFR
EIF2AK1 = tested on: EIF2AK1
EPHA1 = tested on: EPHA1
EPHA2 = tested on: EPHA2
EPHA3 = tested on: EPHA3
EPHA4 = tested on: EPHA4
EPHA5 = tested on: EPHA5
EPHA6 = tested on: EPHA6
EPHA7 = tested on: EPHA7
EPHA8 = tested on: EPHA8
EPHB1 = tested on: EPHB1
EPHB2 = tested on: EPHB2
EPHB3 = tested on: EPHB3
EPHB4 = tested on: EPHB4
EPHB6 = tested on: EPHB6
ERBB2 = tested on: ERBB2
ERBB3 = tested on: ERBB3
ERBB4 = tested on: ERBB4
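Also: KINOMEscan kinase panel screen.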

| SMILES | %Inh (DYRK1B) | %Inh (DYRK2) | %Inh (EGFR) | %Inh (EIF2AK1) | %Inh (EPHA1) | %Inh (EPHA2) | %Inh (EPHA3) | %Inh (EPHA4) | %Inh (EPHA5) | %Inh (EPHA6) | %Inh (EPHA7) | %Inh (EPHA8) | %Inh (EPHB1) | %Inh (EPHB2) | %Inh (EPHB3) | %Inh (EPHB4) | %Inh (EPHB6) | %Inh (ERBB2) | %Inh (ERBB3) | %Inh (ERBB4) |
| --- | --- | --- | --- | --- | --- | --- | --- | --- | --- | --- | --- | --- | --- | --- | --- | --- | --- | --- | --- | --- |
| CCNC(=O)/C=C/c1n[nH]c2cc(Sc3ccccc3C(=O)NC)ccc12 | 0% | 7% | 23% | 29% | 9% | 7% | 0% | 5% | 42% | 16% | 0% | 0% | 0% | 1% | 10% | 14% | 20% | 16% | 3% | 1% |
| O=C(Nc1c(F)cccc1F)c1cc(C(=O)c2ccccc2F)c[nH]1 [GSK1326180] | 17% | 12% | 26% | 0% | 0% | 11% | 0% | 9% | 0% | 2% | 0% | 0% | 4% | 0% | 6% | 0% | 0% | 35% | 20% | 0% |
| CN(c1ccc(NC(=O)N2CCN(CCCN3CCOCC3)CC2)cc1)c1ccnc(Nc2ccc(CS(C)(=O)=O)cc2)n1.Cl [GW830899] | 0% | 0% | 48% | 0% | 48% | 22% | 0% | 4% | 0% | 0% | 0% | 0% | 0% | 4% | 0% | 22% | 81% | 2% | 17% | 0% |
| Cc1ccc(O)cc1Nc1ccnc2ccc(C(C)(C)C)cc12 [GW856805] | 19% | 19% | 37% | 44% | 99% | 92.9% | 71% | 91.3% | 99.3% | 79% | 0% | 98.2% | 97.4% | 92.5% | 100% | 97.1% | 24% | 32% | 15% | 24% |
| Cc1ccc(Nc2ccnc(Nc3ccc(C)c(F)c3)n2)cc1O.Cl [GW582868] | 0% | 0% | 38% | 3% | 48% | 19% | 0% | 2% | 0% | 6% | 0% | 26% | 1% | 0% | 0% | 8% | 0% | 19% | 13% | 9% |
| Cl.Cl.NCC(NC(=O)c1cc(-c2cccnc2)c(-c2ccnc3[nH]ccc23)s1)c1ccccc1 (stereo not drawn) [GSK1323434] | 17% | 33% | 72% | 0% | 4% | 10% | 40% | 0% | 0% | 2% | 17% | 33% | 23% | 22% | 0% | 18% | 21% | 58% | 1% | 48% |
| CSc1ccc(NC2=C(c3ccc(Cl)cc3)C(=O)NC2=O)cc1 [SB-317658] | 17% | 22% | 6% | 0% | 32% | 0% | 0% | 28% | 31% | 26% | 0% | 5% | 0% | 6% | 21% | 11% | 0% | 0% | 0% | 0% |
| Cn1cc(-c2ccc3c(c2)CCN3C(=O)Cc2cc(F)cc(C(F)(F)F)c2)c2c(N)ncnc21 [GSK2635225] | 0% | 4% | 23% | 22% | 21% | 11% | 26% | 0% | 0% | 17% | 2% | 2% | 21% | 15% | 12% | 8% | 44% | 10% | 0% | 0% |
| COC(=O)Nc1nc2ccc(Oc3ccc(NC(=O)Nc4cc(C(F)(F)F)ccc4F)cc3)cc2[nH]1.Cl [GW654607] | 42% | 13% | 29% | 26% | 90.9% | 98% | 39% | 96.8% | 66% | 97.7% | 89% | 99.6% | 81% | 80% | 40% | 58% | 92.4% | 6% | 0% | 6% |
